# Data reported in PubChem BioAssay AID1345083 (National Center for Advancing Translational Sciences (NCATS), 2018).
# In all, about 94,000 compounds went through this assay and about 6,200 (6.6%) were called active. Entries that show only a call come without a potency. Inconclusive results (about 31%) are left out. Calls follow the shape of the dose curve; as a rule, active = well fitted inhibition curve with a large enough effect; inconclusive = small, poorly fitted or top-dose-only effect; inactive = flat fitted curve, though single readings scatter. For the sample, actives were picked, then their nearest neighbours and some compounds at random.
# Experiment: Cytotoxic Profiling in HEK 293 Cell Line of Diverse Libraries Using Quantitative High-Throughput Screening; also: nearly all actives have a fitted effect of over 60% in size
# Conditions: HEK 293 viability, ATP luminescence (CellTiter-Glo), 48-72 h; series mostly up to 115 µM
# How it was run: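 250 HEK 293 cells/well; compound by pintool; incubated 48 or 72 hr at 37 degree Celsius; CellTiter-Glo added, 10 min RT, luminescence imaged.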
# Potency is read from the fitted curve at half-maximal effect.
row,Compound,Potency
1,O=C(NC1CCCCC1)[C@@H]1C[C@@H](O)CN1C1CCN(C(=O)c2ccncc2)CC1,inactive
2,Cc1ccccc1C(=O)N1CCN(C(=O)c2nc3cccnc3n(C3CC3)c2=O)CC1,inactive
3,COc1ccc(C)cc1NC(=O)CN1C(=O)NC(c2ccccc2Cl)C2=C1COC2=O (centres undefined),inactive
4,COc1ccc(CCC(=O)NCC(=O)N2CCCCCCNC(=O)CC2c2ccccc2)cc1 (centres undefined),inactive
5,O=C(O)CC1(CC(=O)N2CCN3C(=O)c4cc(-c5ccsc5)ccc4NC(=O)[C@H]3C2)CCCC1,inactive
6,COCc1cc(CN2C[C@H](NC(=O)CO)[C@@H](C3CC3)C2)ccc1OC,inactive
7,O=C(O)CCNC(=O)Cn1nc2c(cc1=O)CCCCC2,inactive
8,COc1ccc(-c2cc(C[C@H]3CNCC[C@H]3CC(=O)NCCN(C)C)no2)cc1,inactive
9,Cc1csc(CCNC(=O)C[C@H]2NC(=O)c3ccccc3NC2=O)n1,inactive
10,CCc1nncn1C1CCN(S(=O)(=O)c2cc(F)ccc2OC)CC1,inactive
11,O=C1CCCCCN1C1CCN(Cc2ccc(C(F)(F)F)cc2)CC1,31.6 µM (active)
12,CC(C(=O)NC1CCCCC1)[C@@H]1CC[C@@]2(C)CC[C@H](N[S+](C)(=O)[O-])[C@@H](C)[C@@H]2[C@H]1O (some centres undefined),inactive
13,CN(CC1CCOC1)S(=O)(=O)c1ccccc1C(F)(F)F (centres undefined),inactive
14,O=C(O)C[C@@H]1CCN(C(=O)C2CCCCC2)C[C@@H]1CCN1CCN(c2ccccc2)CC1,inactive
15,Cc1cn2nc(C(=O)NCc3cccs3)cc2c(N2CCCC2)n1,inactive
16,C[S+](=O)([O-])N1CC2(Cc3ccccc31)CN(C(=O)C1CC1)C2,inactive
17,Cc1ncsc1CCC(=O)N[C@@H]1COCC[C@@H]1Oc1cccc(F)c1,inactive
18,N[C@@H]1CCN(Cc2cccc(Oc3ccc(F)cc3)c2)C[C@H]1O,79.4 µM (active)
19,NC(=O)CCNC(=O)C1=C[C@@H](NC(=O)Nc2ccccc2Br)[C@@H](O)[C@H](O)C1,inactive
20,COc1ccc(CNC(=O)C2CCCCN2Cc2ccc(-c3ccccc3OC)cc2)cc1 (centres undefined),31.6 µM (active)

row,Compound,Potency
1,CC(=O)c1cc(CN2CCN(c3nnc(C(F)(F)F)s3)CC2)cs1,inactive
2,COc1ccc([C@@H](NC(=O)Cc2c(F)cccc2Cl)C2CC(O)C2)cn1 (some centres undefined),inactive
3,COc1ccc(F)cc1-c1ncc2c(n1)OCCN(CC1CC1)C2=O,inactive
4,Cc1cc2nc3n(c(=O)c2n1CC(=O)Nc1cccc(C(F)(F)F)c1)CCCC3,28.2 µM (active)
5,COCC(=O)N1C[C@@H](COc2cccnc2)[C@H](c2ccccn2)C1,inactive
6,O=C(CCC1CCCC1)N1CCC2(CC1)CC(O)CCO2 (centres undefined),inactive
7,CS(=O)(=O)c1ccc(N2CCN(C(=O)[C@H]3CC[C@@H](N)C3)CC2)c(F)c1,inactive
8,NC(=O)[C@@H]1C[C@H](Oc2ccccc2)CN1C(=O)Cc1cccc(F)c1,inactive
9,CC(=O)N1CCCN(C(=O)C2CCCCN2Cc2ccc(-c3ccsc3)cc2)CC1 (centres undefined),inactive
10,CN(CCc1ccccn1)[C@@H]1[C@H](O)[C@H](CO)O[C@@H]1CNS(=O)(=O)c1cccs1,inactive
11,CCOCC(=O)N[C@@H]1c2ccccc2C2(CCNCC2)[C@H]1OC,inactive
12,O=C(c1ccc(-n2cnnc2)cc1)N1CCC2(CCCO2)CC1,inactive
13,COc1ccc(Nc2ccc3c(n2)CN(Cc2ccccc2C)C(=O)CO3)cn1,100 µM (active)
14,CC(C)CN1C(=O)COC[C@@H]1[C@H](O)c1ccc(NC(=O)Cc2ccccc2)cc1,inactive
15,CCNC(=O)N1C[C@@H]2OCC(=O)N(Cc3ccc(F)cc3)[C@@H]2C1,inactive
16,COc1ccc(C(=O)Nc2cc(-c3ccccn3)nn2-c2ccccc2)cc1,inactive
17,O=C(C1CCOC1)N1CCC(N(Cc2ccccc2)C2CCOCC2)CC1 (centres undefined),89.1 µM (active)
18,CC(=O)NCC(=O)N1Cc2ccccc2CC2(CCCN2Cc2cccnc2)C1 (centres undefined),inactive
19,CCN(CC)CC(=O)N1CCC(Oc2ccccc2C)(C(=O)O)CC1,inactive
